Assay results: PubChem BioAssay (NCI)
This is part of a sample that, as a whole, favours compounds with a hit. Of some 83,000 tested, about 20% had one in any assay.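 Results are percent growth after 48 hours of single-concentration exposure. 100 means growth as in untreated cells, lower positive values show inhibition; negative values down to -100 show cell death.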 Calls of active or inactive are those of the source. The calls were made as follows: active = growth percent below 10; inactive = the rest.

How the values were obtained:
Assay in all cases: NCI-60 one-dose screen, 48 h (100 = growth as untreated, 0 = no growth, -100 = all killed)
Settings in all cases: 10 µM unless noted
[1] = system: NCI-H23 lung
[2] = system: NCI-H226 lung
[3] = system: NCI-H322M lung
[4] = system: HOP-62 NSCLC
[5] = system: NCI-H460 lung
[6] = system: HOP-92 NSCLC
[7] = system: NCI-H522 lung
[8] = system: A549/ATCC NSCLC
[9] = system: 786-0 renal
[10] = system: COLO 205 colon
[11] = system: DU-145 prostate
[12] = system: K-562 leukemia
[13] = system: MALME-3M melanoma
[14] = system: MDA-MB-231 breast
[15] = system: RXF 393 renal
[16] = system: SF-268 CNS
[17] = system: SF-295 CNS
[18] = system: SF-539 CNS
[19] = system: UACC-257 melanoma
[20] = system: M14 melanoma

Measured: growth

Fc1cc2c(cc1Cl)N(c1ncnc3ccc(-c4ccc5n[nH]nc5c4)cc13)CC2
inactive: [1] 79.6% | [2] 88.1% | [3] 54.5% | [4] 72.3% | [5] 97.1% | [6] 31.5% | [7] 67.3% | [8] 77.5% | [9] 78.6% | [10] 109% | [11] 67.1% | [12] 88.2% | [13] 88.8% | [14] 72.8% | [15] 78.7% | [16] 69.5% | [17] 91.7% | [18] 78.9% | [19] 96% | [20] 94.8%

COc1ccc(/C=C/C(=O)c2cccc(OCCCCOc3cccc(C(=O)/C=C/c4ccc(OC)c(OC)c4)c3)c2)cc1OC
inactive: [1] 54.5% | [2] 57.5% | [3] 87.3% | [4] 72.8% | [5] 80.5% | [6] 55.3% | [7] 64.4% | [8] 78% | [9] 89.8% | [10] 112% | [11] 83.3% | [12] 50.7% | [13] 77.7% | [14] 87.7% | [15] 79.1% | [16] 76.2% | [17] 47% | [18] 87.7% | [19] 57.1% | [20] 78.6%

CCOC(=O)c1c2c(n3cccc(F)c13)C(=O)c1ncccc1C2=O
inactive: [6] 38.5% | [13] 25.6% | [14] 38.2% | [16] 20.9% | [19] 12.7%
active: [1] -0.249% | [2] -6.38% | [3] 6.61% | [4] -37.4% | [5] -22.1% | [7] 1.44% | [8] -9.79% | [9] -17.3% | [10] 7.04% | [11] 3.34% | [12] 9.2% | [15] 1.36% | [17] 3.24% | [18] -9.12% | [20] -33.1%

N#Cc1c(-c2ccccc2)[nH]c2ncc(-c3ccccc3)n2c1=O
inactive: [1] 76.9% | [2] 86.3% | [3] 88.6% | [4] 75.6% | [5] 91.1% | [6] 80.7% | [7] 76.9% | [8] 90.6% | [9] 92.3% | [10] 94.7% | [11] 99.7% | [12] 98.7% | [13] 91.5% | [14] 76.3% | [15] 102% | [16] 91.7% | [17] 78.2% | [18] 89.9% | [19] 94% | [20] 91.3%

N#CC(C#N)N=Nc1ccc(Br)cc1
inactive: [1] 24.6% | [2] 79% | [3] 100% | [4] 80.1% | [5] 95.8% | [8] 83.5% | [9] 35.4% | [11] 38.5% | [12] 12.5% | [13] 12.1% | [14] 18.5% | [15] 87.4% | [16] 90.2% | [17] 95.7% | [18] 30.4% | [19] 10% | [20] 42.9%
active: [6] -34.1% | [7] 7.59% | [10] -28.7%

O=C1NC2(Nc3ccccc31)C(=O)Nc1c(Cl)cc(Cl)cc12 (stereo not given)
inactive: [1] 104% | [2] 93.8% | [3] 110% | [4] 84.7% | [5] 102% | [6] 106% | [7] 103% | [8] 110% | [9] 103% | [10] 119% | [11] 117% | [12] 99.4% | [13] 102% | [14] 94.9% | [15] 115% | [16] 96.8% | [17] 101% | [18] 100% | [19] 110% | [20] 101%

Cc1[nH]c(C(=O)Nc2ccc(C(=O)N3CCN(c4cc5c(cc4F)c(=O)c(C(=O)O)cn5C4CC4)CC3)cc2OC(C)C)c(Cl)c1Cl
active: [5] 8.48%
inactive: [1] 78.4% | [2] 96.5% | [3] 90.3% | [4] 97.8% | [6] 46.5% | [7] 82.1% | [8] 38.4% | [9] 79.8% | [10] 114% | [11] 87.2% | [12] 56.4% | [13] 89% | [14] 80.3% | [15] 82.4% | [16] 78.1% | [17] 81.4% | [18] 75.3% | [19] 82.5% | [20] 73.2%

COc1ccc(OC)c(Nc2nnc(-c3ccc(O)c(OC)c3)o2)c1
inactive: [1] 70.7% | [2] 77.1% | [3] 86.9% | [4] 77.6% | [5] 82.8% | [6] 85.1% | [7] 61.1% | [8] 75.5% | [9] 36.7% | [10] 117% | [11] 51.4% | [12] 32.3% | [13] 79.9% | [14] 69.4% | [15] 52.7% | [16] 68.8% | [17] 100% | [18] 49.9% | [19] 115% | [20] 74.6%
